Records with an inconclusive call do not appear. Entries that show only a call come without a potency. Active and inactive are the calls of the source. The call rests on the fitted dose curve.

We go through 40 compounds from PubChem BioAssay (Tox21).

A short description of the assay: p53 small molecule agonists, cell-based qHTS assay with rat liver microsomes: qHTS cell viability counter screen (AID 1963580). Further: nearly all actives have a fitted effect of over 45% in size. Conditions: p53RE-bla HCT-116 + rat microsomes, ATP viability, 16 h; series mostly up to 66 µM. An excerpt: National Center for Advancing Translational Sciences [NCATS]
Division of Preclinical Innovation [DPI]
U.S. Environmental Protection Agency [EPA]
National Institutes of Environmental Health Sciences [NIEHS]
National Toxicology Program [NTP]
U.S. Food and Drug Administration [FDA]
p53, a tumor suppressor protein, is activated following cellular insult, including DNA damage and other cellular stresses. The activation of p53 regulates cell fate by inducing DNA repair, cell cycle arrest, apoptosis, or cellular senescence. The activation of p53, therefore, is a good indicator of DNA damage and other cellular stresses. The CellSensor p53RE-bla HCT-116 cell line contains a stably integrated beta-lactamase reporter gene under control of the p53 response elements. The activation of the reporter gene under culture conditions can be detected by fluorescence intensity. This cell line was used to screen the Tox21 10K compound library in the condition of presence of rat liver microsomes and to identify agonists that activate the p53 signaling pathway after in vitro metabolic activation (Ooka et al., Archive of Toxicology 96:1975-1987, 2022). The cytotoxicity of the Tox21 compound library against the p53 RE-bla HCT-116 cell line was tested in parallel by measuring the intra cellular ATP content in the same wells.
Tox21 Assay Protocol Summary:
The p53RE-bla cells were dispensed at 4,000cells/3ul/well in 1536-well black-clear bottom plates. After the assay plates were incubated at 37 C, 5% CO2 incubator for 5 hours, 23 nL of compounds dissolved in DMSO, positive controls or DMSO only was transferred to the assay plate. Following compound addition, 3 uL of rat liver microsomes (Molecular Toxicology, Boone, NC) at final concentration of 0.5 mg/mL and 1uL of B-Nicotinamide adenine dinucleotide 2'-phosphate (NADPH) at final concentration of 0.5 mg/mL were transferred to the assay plate. The plates were incubated at 37 C for 16 hours. 1 uL of LiveBLAzer detection mixture was added to each well and the plates were incubated at room temperature in the dark for 2 h. Fluorescence intensity at 460 and 530 nm emission and 405 nm excitation were measured by an Envision plate reader. For cell viability readout that measures cytotoxicity, 4 ul/well of CellTiter-Glo reagent was added into the assay plates using a Flying Reagent Dispenser. After 30 min incubation at room temperature, the luminescence intensity in the plates was measured using a ViewLux plate reader.
Consider `CCCCCCCCCCCCOS(=O)(=O)O`, for which the Potency entry was “inactive”.

As for `C=CCc1ccc2c(c1)OCO2`, the Potency entry was “inactive”.

Regarding `Cc1ccc(N=CN(C)C=Nc2ccc(C)cc2C)c(C)c1`, the Potency result was “inactive”.

Take `CC(=O)C=C(C)C`: the Potency result was “inactive”.

`Cc1ccc(CCl)cc1`: the Potency entry is “inactive”.

As for `c1ccoc1`, the Potency entry was “inactive”.

Take `ClCCN1CCCC1`: the Potency entry was “inactive”.

`CN(C)C(=O)C(c1ccccc1)c1ccccc1`: the Potency entry was “inactive”.

As for `CC[N+](CC)(CC)CC`, the Potency entry is “inactive”.

Consider `N#Cc1ccccc1Cl`, for which the Potency result is “inactive”.

Regarding `CCCCN(CCCC)N=O`, the Potency entry is “inactive”.

For the compound `CN(C)[C@@H]1C(=O)C(C(N)=O)=C(O)[C@@]2(O)C(=O)C3=C(O)c4c(O)cccc4[C@@](C)(O)[C@H]3C[C@@H]12`, the Potency result was “inactive”.

For the compound `OCC(Cl)CCl` (stereo not given), the Potency entry is “inactive”.

As to `Clc1ccc(COC(Cn2ccnc2)c2ccc(Cl)cc2Cl)cc1` (stereo not given), the Potency entry is “inactive”.

With `ClCCOCOCCCl`, the Potency entry was “inactive”.

Turning to `N#CCBr`, the Potency result is “inactive”.

In the case of `Sc1ccccc1`, the Potency entry is “inactive”.

Take `CCCCOC(=O)CCC(=O)OCCCC`: the Potency result was “inactive”.

Take `O=C(CCN1CC1)OCC(CO)(COC(=O)CCN1CC1)COC(=O)CCN1CC1`: the Potency result is “inactive”.

For `Cn1cc(-c2ccccc2)c(=O)c(-c2cccc(C(F)(F)F)c2)c1`, the Potency result was “inactive”.

Turning to `C[C@]12CC[C@H]3[C@@H](CC=C4C[C@@H](O)CC[C@@]43C)[C@@H]1CC[C@@H]2O`, the Potency entry was “inactive”.

In the case of `ClCC(Cl)(Cl)Cl`, the Potency result was “inactive”.

Take `Cc1cccc(C#N)c1`: the Potency entry was “inactive”.

In the case of `NCc1cccnc1`, the Potency entry is “inactive”.

As for `O=C(Cc1ccccc1)c1ccccc1`, the Potency result is “inactive”.

Regarding `COc1nc(C)nc(NC(=O)NS(=O)(=O)c2ccccc2Cl)n1`, the Potency entry was “inactive”.

As to `O=c1n(Cl)c(=O)n(Cl)c(=O)n1Cl`, the Potency result is “inactive”.

Take `CC(C)=CC1C(C(=O)OCc2cccc(Oc3ccccc3)c2)C1(C)C` (stereo not given): the Potency entry is “inactive”.

In the case of `CCOC(=O)C1(c2ccccc2)CCN(CCC(C#N)(c2ccccc2)c2ccccc2)CC1`, the Potency entry was “inactive”.

As for `BrCCBr`, the Potency result was “inactive”.

As to `C#CCOS(=O)OC1CCCCC1Oc1ccc(C(C)(C)C)cc1` (stereo not given), the Potency entry was “inactive”.

On to `COc1ccc(C=O)cc1`, for which the Potency entry was “inactive”.

Regarding `OC[P+](CO)(CO)CO`, the Potency entry is “inactive”.

As to `COc1ccc(N)cc1`, the Potency result is “inactive”.

For `COc1ccc(C=O)cc1OC`, the Potency entry is “inactive”.

Consider `Fc1cc(Br)ccc1CBr`, for which the Potency result was “inactive”.

Turning to `CCCCCCCCn1cc[n+](C)c1`, the Potency result is “inactive”.

Turning to `c1ccc2c(c1)CCCC2`, the Potency result was “inactive”.

Regarding `CC(Cl)CCl` (stereo not given), the Potency entry is “inactive”.

Take `COC(=O)NS(=O)(=O)c1ccc(N)cc1`: the Potency entry is “inactive”.
